Records with an inconclusive call do not appear. Entries that show only a call come without a potency. Calls of active or inactive are those of the source. Unless noted, the call rests on the fitted dose curve; in most records, active means well fitted curve in the direction sought with a large enough effect; inconclusive means small, poorly fitted or top-dose-only effect, or another doubt; inactive means no such curve, though single readings can be large; an effect the other way counts as inactive or inconclusive.

The target of assay [1] is Mitogen-activated protein kinase 10 (Mus musculus) (UniProt Q61831). Kind of assay: JNK3 AlphaScreen Assay (AID 530; active means well fitted curve in either direction with a large enough effect, not every such curve was filed as active;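 further: kinase came from lysate of stimulated human HepG2 cells; signal reports phosphorylation of biotinylated GST-cJun 1-79 at Ser73 with 10 µM ATP; series mostly up to about 57 µM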). The gist of the method:
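Inhibitors reduce antibody binding to phosphorylated biotin-cJun, lowering AlphaScreen luminescence. Lysates from HepG2 cells pre-activated by IL-1beta plus TNF-alpha supplied JNK3; compounds were titrated.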
A general note: Bead proximity is the source of the signal in Alpha formats.

Assay [2] has as its target Cytochrome P450 3A4 (Homo sapiens) (UniProt P08684). Kind of assay: qHTS Assay for Inhibitors and Substrates of Cytochrome P450 3A4 (AID 884). Further: potency means the concentration at half of the fitted maximal effect; nearly all actives have a fitted effect of over 50% in size. A digest of the protocol: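 20 nM human CYP3A4 with 25 uM Luciferin-PPXE (at KM) in 200 mM KPO4, preincubated 10 min with compound; NADPH regeneration started a 60 min RT reaction. Luciferin detected by luminescence, normalized to 57 uM ketoconazole as full inhibition.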
For orientation: In qHTS, concentration-response curves come from the screen itself.

The target is the same in assay [3]. Kind of assay: qHTS Assay for Activators of Cytochrome P450 3A4 (AID 885). Further: nearly all actives have a fitted effect of over 65% in size. The gist of the method: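 Steps: enzyme/substrate mix dispensed; compound added, 10 min RT; NADPH regeneration solution added, 60 min RT; luciferin detection buffer stops reaction; 20 min later luminescence measured.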

Sequence of Cytochrome P450 3A4 (Homo sapiens) (P08684 whole entry, looked up): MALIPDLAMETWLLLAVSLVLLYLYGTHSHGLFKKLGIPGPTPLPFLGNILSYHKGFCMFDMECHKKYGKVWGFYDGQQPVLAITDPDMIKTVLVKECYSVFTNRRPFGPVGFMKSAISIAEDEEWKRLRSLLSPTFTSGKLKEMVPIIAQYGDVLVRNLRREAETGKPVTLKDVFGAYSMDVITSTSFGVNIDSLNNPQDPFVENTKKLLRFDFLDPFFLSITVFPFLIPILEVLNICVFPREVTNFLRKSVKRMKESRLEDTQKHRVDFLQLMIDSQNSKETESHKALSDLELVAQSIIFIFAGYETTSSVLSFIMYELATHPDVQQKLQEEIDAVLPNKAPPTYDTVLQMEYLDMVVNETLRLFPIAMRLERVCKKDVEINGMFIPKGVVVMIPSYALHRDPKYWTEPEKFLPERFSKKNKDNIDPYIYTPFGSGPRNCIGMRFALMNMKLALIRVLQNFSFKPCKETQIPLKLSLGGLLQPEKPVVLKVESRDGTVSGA

Regarding `CC1(C(=O)NCCCNc2ncc(C(F)(F)F)cc2Cl)C=CC2(CCCCC2)N1C(=O)c1ccccc1` (centres undefined), in assay [1], the call was inactive. Moreover, in assay [2], the Potency is 7.94 µM (active). Also, in assay [3], the Potency entry is “inactive”.

As to `COC(=O)c1ccc(C(NC(=O)OCc2ccccc2)/C(=C/[C@@H](C)C(=O)NCC2CC2)c2cccnc2)cc1` (some centres undefined), the call in assay [1] was inactive. In assay [2], the Potency was 2 µM (active). In addition, the Potency result in assay [3] was “inactive”.

In the case of `CCCCCCN(C(=O)CCCCCN1C(=O)NC(c2cccc([N+](=O)[O-])c2)C(C(=O)OCc2ccccc2)=C1C)C(C(=O)NCCCC)c1ccc(OCC(=O)OC)c(C(=O)OC)c1` (centres undefined), the outcome in assay [1] was inactive. In addition, the Potency in assay [2] is 3.16 µM (active). Moreover, in assay [3], the Potency result is “inactive”.

As to `CC(C)(C)[Si](OCC[C@@H]1C[C@@]1(C)[C@@H](NP(=O)(c1ccccc1)c1ccccc1)c1ccccc1)(c1ccccc1)c1ccccc1`, the result in assay [1] was inactive. Further, the Potency in assay [2] is 12.6 µM (active). Further, the Potency result in assay [3] was “inactive”.

As to `CC(Cc1ccccc1)C(=O)N[C@@H](CO)Cc1ccccc1` (some centres undefined), the result in assay [1] was inactive. The Potency in assay [2] is 15.8 µM (active). Moreover, in assay [3], the Potency entry was “inactive”.

In the case of `CC(Cc1ccccc1)C(=O)NCc1ccncc1` (centres undefined), in assay [1], the compound was called inactive. The Potency in assay [2] is 2.51 µM (active). For the same compound, in assay [3], the Potency entry is “inactive”.

Consider `C[C@]1(C(=O)NCCc2c[nH]c3ccccc23)C=C[C@@H](Cc2ccccc2)N1C(=O)c1ccccc1`, for which the result in assay [1] was inactive. Besides, the Potency in assay [2] was 1.58 µM (active). The Potency result in assay [3] is “inactive”.

In the case of `CCCCCCN(C(=O)CCCCCN1C(=O)NC(c2ccc(Cl)cc2)C(C(=O)OCc2ccccc2)=C1C)C(C(=O)NCCCC)c1ccc(OCC(=O)OC)c(C(=O)OC)c1` (centres undefined), the call in assay [1] was inactive. The Potency in assay [2] was 3.16 µM (active). In addition, the Potency entry in assay [3] is “inactive”.

Regarding `COC(=O)c1ccc(C(/C=C/[C@@H](C)C(=O)N[C@H](C)CO)NC(=O)OCc2ccccc2)cc1` (some centres undefined), the outcome in assay [1] was inactive. In assay [2], the Potency was 15.8 µM (active). In addition, the Potency entry in assay [3] is “inactive”.

As for `C[C@]1(C(=O)NCC2CC2)C=C[C@@H](Cc2ccccc2)N1C(=O)c1ccccc1`, the call in assay [1] was inactive. Besides, the Potency in assay [2] was 2 µM (active). In assay [3], the Potency entry was “inactive”.

Take `COC(=O)c1ccc(C(NC(=O)OCc2ccccc2)/C(I)=C/[C@@H](C)C(=O)NCc2ccc(OC)c(O)c2)cc1` (some centres undefined): the result in assay [1] was inactive. Further, the Potency in assay [2] is 3.16 µM (active). For the same compound, in assay [3], the Potency result is “inactive”.

For the compound `Cc1nn(-c2ccccc2)nc1CNC(=O)C(C)Cc1ccccc1` (centres undefined), the call in assay [1] was inactive. Moreover, the Potency in assay [2] is 2.51 µM (active). For the same compound, the Potency result in assay [3] was “inactive”.

`COC(=O)c1ccc(C(NC(=O)OCc2ccccc2)/C(F)=C/[C@@H](C)C(=O)NCCN2CCOCC2)cc1` (some centres undefined): in assay [1], the compound was called inactive. Also, the Potency in assay [2] was 3.98 µM (active). Besides, the Potency result in assay [3] was “inactive”.

On to `C[C@]1(C(=O)NCCN2CCOCC2)C=C[C@@H](Cc2ccccc2)N1C(=O)c1ccccc1`, for which the compound was classed as inactive in assay [1]. Also, in assay [2], the Potency is 7.94 µM (active). The Potency result in assay [3] is “inactive”.

As for `CC1(C(=O)NCc2cc(F)cc(C(F)(F)F)c2)C=CC2(CCCCC2)N1C(=O)c1ccccc1` (centres undefined), in assay [1], the result was inactive. The Potency in assay [2] is 6.31 µM (active). Moreover, in assay [3], the Potency result is “inactive”.

Take `COC(=O)c1ccc(C(NC(=O)OCc2ccccc2)/C(C)=C/[C@@H](C)C(=O)Nc2ccc(OC)cc2)cc1` (some centres undefined): the result in assay [1] was inactive. Also, in assay [2], the Potency was 2.51 µM (active). In assay [3], the Potency entry was “inactive”.

As for `COC(=O)c1ccc(C(NC(=O)OCc2ccccc2)/C(F)=C/[C@@H](C)C(=O)NCc2nc3ccccc3s2)cc1` (some centres undefined), the compound was classed as inactive in assay [1]. Moreover, the Potency in assay [2] was 7.94 µM (active). Also, in assay [3], the Potency entry is “inactive”.

`COC(=O)N1[C@H](C)C=C[C@]1(Cc1ccccc1)C(=O)NCCCNc1ncc(C(F)(F)F)cc1Cl`: the outcome in assay [1] was inactive. In assay [2], the Potency is 6.31 µM (active). Besides, the Potency entry in assay [3] was “inactive”.

With `CCCCNC(=O)C(c1ccc(OCC(=O)OC)c(C(=O)OC)c1)N(CCc1ccccc1)C(=O)CCCCCN1C(=O)NC(c2ccc(-c3ccccc3)cc2)C(C(=O)OCc2ccccc2)=C1C` (centres undefined), in assay [1], the result was inactive. Moreover, the Potency in assay [2] was 5.01 µM (active). Further, in assay [3], the Potency entry was “inactive”.

Turning to `COC(=O)c1ccc(C(NC(=O)OCc2ccccc2)/C(C)=C/[C@@H](C)C(=O)NCc2cc(F)cc(F)c2)cc1` (some centres undefined), the call in assay [1] was inactive. In addition, the Potency in assay [2] is 3.16 µM (active). Further, the Potency result in assay [3] is “inactive”.

On to `CC(Cc1ccccc1)C(=O)NCCO` (centres undefined), for which the outcome in assay [1] was inactive. Further, the Potency in assay [2] was 15.8 µM (active). In assay [3], the Potency entry is “inactive”.

For `COCCNC(=O)C1(C)C=CC2(CCCCC2)N1C(=O)c1ccccc1` (centres undefined), the outcome in assay [1] was inactive. The Potency in assay [2] is 15.8 µM (active). The Potency entry in assay [3] was “inactive”.

Turning to `COC(=O)c1ccc(C(NC(=O)OCc2ccccc2)/C(F)=C/[C@@H](C)C(=O)NCc2cccnc2)cc1` (some centres undefined), in assay [1], the call was inactive. Also, in assay [2], the Potency is 1.26 µM (active). Further, the Potency result in assay [3] was “inactive”.

In the case of `COC(=O)c1ccc(C(NC(=O)OCc2ccccc2)/C(=C/[C@@H](C)C(=O)NCc2ccc(S(C)(=O)=O)cc2)c2cccnc2)cc1` (some centres undefined), in assay [1], the call was inactive. In addition, in assay [2], the Potency was 2 µM (active). The Potency entry in assay [3] was “inactive”.

As to `COC(=O)[C@@H]1CCCN1C(=O)[C@H]1C[C@@H]1[C@H](NC(=O)OCc1ccccc1)c1ccccc1`, the outcome in assay [1] was inactive. Besides, the Potency in assay [2] is 10 µM (active). In assay [3], the Potency result is “inactive”.

Consider `COC(=O)c1ccc(C(NC(=O)OCc2ccccc2)/C(=C/[C@@H](C)C(=O)NCc2nc3ccccc3n2C)c2cccnc2)cc1` (some centres undefined), for which the result in assay [1] was inactive. Besides, in assay [2], the Potency is 2 µM (active). Also, the Potency entry in assay [3] is “inactive”.

As to `COC(=O)c1ccc(C(NC(=O)OCc2ccccc2)/C(C)=C/[C@@H](C)C(=O)NCCO)cc1` (some centres undefined), the compound was called inactive in assay [1]. Moreover, the Potency in assay [2] is 2.51 µM (active). Further, the Potency entry in assay [3] is “inactive”.

With `COC(=O)c1ccc(C(NC(=O)OCc2ccccc2)/C(C)=C/[C@@H](C)C(=O)NCc2nc3ccccc3s2)cc1` (some centres undefined), in assay [1], the outcome was inactive. Also, in assay [2], the Potency is 3.98 µM (active). In addition, the Potency entry in assay [3] was “inactive”.

Source of the values: PubChem BioAssay (NCATS).
